This is a sample that favours compounds with a hit; in the whole collection about 1.2% have one here.
Mtb bLac sens = beta-lactam sensitization of Mtb H37Rv; M. tuberculosis H37Rv growth with meropenem, percent inhibition; inhibition, % at 25 µM; 330,000 compounds, 0.27% hits; call rule not given here;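 further: growth measured after seven days incubation then overnight dye step; 0% = bacteria only wells and 100% = bacteria with antibiotic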
BH1578 lux ind = inducers of Vibrio cholerae quorum light production without autoinducers | activation, % at 18.7 µM | V. cholerae BH1578 lux reporter, luminescence, 6 h | 350,000 compounds, 0.16% hits | AID 588436; in the data active means activation mostly above about 9.7%, no sharp cut-off; inconclusive means no clear call, values can overlap the other calls; inactive means mostly below about 3.7%
PfHsp40 yeast = rescue of PfHsp40-mediated yeast toxicity; 340,000 compounds, 0.68% hits; growth rescue, % at 12.5 µM; S. cerevisiae expressing PfHsp40, growth rescue, ATP luminescence; in the data active means growth rescue above about 28%, passing the limit was not always enough; inconclusive means no clear call, values can overlap the other calls;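 further: yeast W303a lacking pdr1 and pdr3 grown in galactose medium; growth measured after three days at 30 °C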
ugtP null kill = growth inhibition of S. aureus ugtP deletion strain; S. aureus RN4220 ugtP deletion, OD600 growth, 16 h; growth inhibition, % (concentration not given with the values); 330,000 compounds, 0.54% hits; AID 1259309; in the data active means growth inhibition above about 68%;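 further: plate controls were untreated wells for no effect and antibiotic for full effect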
RN4220 kill = kills Staphylococcus aureus RN4220 | inhibition, % (test concentration not listed) | S. aureus RN4220 growth, OD600, 16 h | 330,000 compounds, 0.33% hits; in the data active means inhibition above about 85%;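 further: plate controls were untreated cells for no effect and reference antibiotic for full effect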
* = called active by the depositor; i = inactive; ? = inconclusive; nt = not tested or not shown; + = active, no number.

SMILES | Mtb bLac sens | BH1578 lux ind | PfHsp40 yeast | ugtP null kill | RN4220 kill
CCOC(=O)CN1C(=O)N[C@@H](c2cccc(F)c2)C(C(=O)OC)=C1C | -17 | 7 | 40* | nt | nt
COc1cccc(C=NNC(=O)c2cc3cc([N+](=O)[O-])ccc3s2)c1O | nt | nt | nt | -3 | 0
CCOc1ccccc1/C=N/NC(=O)c1cccc(S(=O)(=O)N(CC)CC)c1 | 1 | 0 | 0 | nt | nt
CS(=O)(=O)c1ccc(C(O)C(CF)NC(=O)C(Cl)Cl)cc1 (stereo unspecified) | nt | nt | nt | 100* | 99*
CC(C)(C)OC(=O)CCC(C(=O)N1CCN(C(=O)OC(C)(C)C)CC1)n1cc(C(CO)NC(=O)OC(C)(C)C)nn1 (stereo unspecified) | nt | nt | nt | 0 | -2
COc1cccc(CNC(=O)COc2ccc(C(=O)c3ccccc3)cc2)c1 | -1 | 0 | 499* | 3 | 3
O=[N+]([O-])c1c(Nc2ccc(O)cc2)cc(Cl)c2nonc12 | 101 | -1 | -3 | 99* | 100*
CC(=NNc1ccc(Cl)c(C(=O)O)c1)c1ccc(Br)s1 | nt | nt | nt | 16 | 0
O=C(c1c(F)c(F)c(F)c(F)c1F)N1CCN(c2cccc(C(F)(F)F)c2)CC1 | 4 | 0 | -1 | -11 | 7
Cc1ccc(S(=O)(=O)N2C(c3ccc(Cl)c(Cl)c3)CC=C(C(=O)O)C2c2ccc(Cl)cc2)cc1 (stereo unspecified) | nt | nt | nt | 90* | 80
CCc1nnc(NC(=O)c2ccc3ccccc3n2)s1 | 90 | -1 | -1 | 3 | 0
O=C(c1cc2ccccc2o1)N1CCN(c2cccc(Cl)c2)CC1 | -8 | 5 | -1 | 1 | 2
CCN1C(=O)C2C(c3ccc(-c4ccc(OC)cc4)cc3)N[C@@](Cc3ccccc3)(C(=O)OC)C2C1=O (stereo partly specified) | nt | nt | nt | 18 | 5
COc1cc(C(=O)O)c2c(c1C)OC(=O)c1c(C)cc(O)c(C=O)c1O2 | 3 | 0 | 86* | -4 | 3
Cc1ccc(SCCC(=O)N2CCOCC2)cc1 | 3 | i | 0 | 8 | 3
Nc1cc2c(cc1Br)-c1ccccc1C2=NO | nt | i | 47* | nt | nt
COc1ccc(Cn2c(SCc3cc(C)ccc3C)nc3cc(OC)c(OC)cc3c2=N)cc1 | 100 | 0 | 1 | -16 | 16
C=CCOC(=O)C1=CC(C(C)(C)C)C(CCCO)C(OCC)O1 (stereo unspecified) | nt | nt | nt | 3 | 11
CC1(C)CC(=O)C(C2C3=C(CC(C)(C)CC3=O)Oc3c(Br)cc(Br)cc32)=C(O)C1 (stereo unspecified) | 7 | i | 55* | 37 | 24
N#CCSc1nc(-c2ccccc2)cs1 | -1 | -1 | 36* | -13 | 7
O=C(/C=C/c1ccco1)NC(=S)Nc1ccccc1N1CCCC1 | 4 | 0 | 59* | 99* | -2
C=CS(=O)(=O)c1sc(Cl)c(N2CCOCC2)c1[N+](=O)[O-] | nt | -1 | 482* | -1 | 3
CCOC(=O)C1C2COc3ccc(Br)cc3C2N2C(=O)CN(Cc3ccc(OC)cc3)C(=O)[C@@]12C (stereo partly specified) | nt | nt | nt | -18 | 0
COc1cccc(N2C(CC(=O)O)c3cc(C(F)(F)F)ccc3S2(=O)=O)c1 (stereo unspecified) | nt | nt | nt | 4 | 7
CC(C)(C)C(=O)ON=C(N)c1ccc([N+](=O)[O-])s1 | nt | nt | nt | 12 | 1
SMILES | Mtb bLac sens | BH1578 lux ind | PfHsp40 yeast | ugtP null kill | RN4220 kill
CCc1cccc2c(C(=O)COC(=O)c3ccc([N+](=O)[O-])s3)c[nH]c12 | 100 | -1 | 37* | 101* | 100*
CCCCCCSc1ccc([C@H]2N[C@@](C)(C(=O)OC)[C@H]3C(=O)N(C)C(=O)[C@@H]23)cc1 | 6 | i | 39* | nt | nt
COc1ccc(Cl)cc1C(Nc1cccnc1)c1ccc2cccnc2c1O (stereo unspecified) | 9 | 0 | 89* | 7 | 21
Cc1ccccc1OCC(=O)OCC(=O)N1CCc2ccccc21 | nt | 5 | 1 | 3 | 3
CC(C(=O)NCc1ccccc1)C1C[C@]1(C)C(NC(=O)OCc1ccccc1)c1ccccc1 (stereo partly specified) | nt | nt | nt | -1 | -1
CCC(C)NCCOc1ccccc1C (stereo unspecified) | 0 | 24* | 1 | nt | nt
CCCCCCCCCCOC(=O)C[N+](C)(C)C/C=C(/C)Cl | -4 | i | -2 | 100* | 16
COC(=O)c1c(NC(=O)C(C)(C)C)csc1C | 7 | 0 | 38* | 2 | 2
COc1ccc(/C=C\C(=O)c2c(O)ccc3c(C)cc(=O)oc23)cc1 | 81 | i | 1 | 87* | -7
COc1ccc(Cc2n[nH]c(=S)n2NC(=O)Nc2ccc(Cl)c(Cl)c2)cc1 | 11 | -4 | 0 | 100* | 100*
COc1cc(/C=C/c2nc3ccccc3c(=O)n2-c2ccccc2O)ccc1O | 10 | 0 | 2 | 99* | 93*
Cc1ccc(-n2nnnc2C(Cl)(Cl)c2nnnn2-c2ccc(C)cc2)cc1 | 92 | -1 | -1 | 100* | 100*
CC(=O)N1CCN(CC(O)COc2ccc(Br)cc2)CC1 (stereo unspecified) | -1 | i | -1 | 5 | 1
Brc1ccccc1/C=N/Nc1ccc2ccccc2n1 | 89 | 0 | 5 | nt | nt
COc1ccc(C=NS(=O)(=O)c2ccc(C)cc2)cc1 | nt | nt | nt | 5 | 5
CCCSc1ccc([C@H]2N[C@@](C)(C(=O)OC)[C@H]3C(=O)N(C)C(=O)[C@@H]23)cc1 | 1 | i | -2 | nt | nt
CCOC(=O)c1sc(NC(=O)Nc2cccc(Cl)c2)cc1C | 7 | 0 | 1 | 88* | 92*
COC(=O)C1=C(c2cc3ccccc3s2)CC2CCC1N2C(=O)N1CCC(C)CC1 (stereo unspecified) | nt | nt | nt | 4 | 5
Cc1ccc(S(=O)(=O)c2ccc([N+](=O)[O-])o2)cc1 | nt | 4 | 265* | nt | nt
C=CCSC1=NC(=Cc2cc(OC)c3c(c2)OCO3)C(=O)S1 | nt | nt | nt | 4 | 5
COc1ccc(/C=C2\SC(=O)NC2=S)cc1OC | -3 | -1 | 143* | 65 | 71
CC1CC(C)CN(C(=O)COC(=O)c2ccc[nH]c2=O)C1 (stereo unspecified) | 7 | 25* | 0 | 1 | 0
COc1ccc(-c2cn[nH]c2-c2ccc(OC)cc2O)cc1 | 3 | -2 | 6 | -1 | -3
CC1CCC(=O)N(C(CSc2ccccc2)Cc2ccccc2)CC1 (stereo unspecified) | nt | nt | nt | 9 | 6
O=C(/C=C/c1ccco1)NC(=S)Nc1ccccc1N1CCOCC1 | -4 | -2 | 1 | 98* | 3
SMILES | Mtb bLac sens | BH1578 lux ind | PfHsp40 yeast | ugtP null kill | RN4220 kill
O=C(O)c1ccccc1NS(=O)(=O)c1ccc(NN=Cc2cccc(Cl)c2)c([N+](=O)[O-])c1 | 2 | nt | 3 | 90* | -11
Cc1cc(NC(=O)c2c(F)cccc2Cl)n(-c2nc3ccccc3[nH]2)n1 | -4 | 0 | 113* | -24 | 7
CCc1nc(NCCC(C)C)c(C#N)c2c1CCCC2 | 0 | -5 | -1 | 88* | 1
CC(C)CCCN1C(N(C)C)=NCC1Cc1ccccc1 (stereo unspecified) | nt | nt | nt | 0 | 4
N=C(N)c1ccc(OCCCCCOc2ccc(C(=N)N)cc2)cc1 | 100 | -3 | 112* | nt | nt
O=C(O)C1=CC(c2coc3ccccc3c2=O)CC(OCCCCO)O1 (stereo unspecified) | nt | nt | nt | 0 | 7

Screening results: PubChem, several laboratories
